Most compounds without a hit are left out; they make up all but 3.6% or so of the library.
A549 viability: kills or reduces viability of A549 cells in Nrf2 counter-screen. A549 ARE-Fluc cells, CellTiter-Fluor viability, 18-24 h. Potency, µM (highest dose often 46 µM), actives largely listed as inhibitors. 390,000 compounds, 0.16% hits. AID 504648
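Cytotoxicity counterscreen: CellTiter-Fluor fluorescence was measured in A549 ARE_Fluc cells after 18-24 h of compound exposure in a concentration series. The subsequent BugLite luminescent read reports ARE-luciferase activity.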
TGFb inhibitor: inhibitors of TGF-b signaling | 410,000 compounds, 1.2% hits | Potency, µM (series often up to 46.1 µM), usual class: inhibitors | HepG2 CAGA-GFP TGF-b/SMAD3 reporter, GFP fluorescence, 18 h; TGF-beta stimulated, 500 pg/mL final | AID 588855; note: nearly all actives have a fitted effect of over 65% in size
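GFP signal (ex488/em500-530) from TGF-beta-stimulated HEPG2 CAGA-GFP cells, 500 pg/mL final, 18 h at 37 degrees C in DMEM plus 1% FBS, normalized to unstimulated and DMSO-stimulated controls.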
Nrf2 ARE act: activates Nrf2 signaling. AREc32 ARE-luciferase reporter (MCF7-derived line), luminescence, 24 h. Potency, µM (doses to about 46.1 µM), actives largely listed as activators. 410,000 compounds, 0.31% hits; note: nearly all actives have a fitted effect of over 65% in size
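AREc32 cells carrying an ARE-driven firefly luciferase reporter were seeded at 1000 cells/well in OPTI-MEM with 5% FBS, then exposed to compound for 24 hr at 37 deg C. Luminescence was read with Steady-Glo after 30 min at RT.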
Nrf2 block: Nrf2 pathway inhibition. A549 ARE-Fluc reporter, luciferase luminescence, 18-24 h. Potency, µM (titrated, usually from 46 µM), usual class: inhibitors. 360,000 compounds, 2.1% hits; note: nearly all actives have a fitted effect of over 60% in size
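A549 ARE_Fluc cells (5000/well, 5% FBS OPTI-MEM) pre-incubated 2 h, then treated with compounds 18-24 h at 37C/5% CO2 in concentration-response. CellTiter-Fluor viability read first; BugLite luciferase luminescence after 15 min at room temperature gives Nrf2 activity.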
HepG2 viability: kills HepG2 cells in TGF-b inhibitor counter-screen. 410,000 compounds, 0.76% hits. AID 588856. HepG2 CAGA-GFP viability, ATP luminescence, 18 h. Potency, µM (doses to about 46.1 µM), most hits filed as cytotoxic
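HepG2 CAGA-GFP cells (1000/well, DMEM with 1% FBS) received compound, then TGF-beta at 500 pg/mL final, and were incubated 18 hours at 37 degrees C. Viability was read by CellTiter-Glo luminescence. Media-only wells were set as complete cell-killing and DMSO as no toxicity.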
A number is an active result; [ ] = dose if it differs, or a comment. Calls come from the whole dose curve; as a rule, active = well fitted curve in the direction sought with a large enough effect; inconclusive = small, poorly fitted or top-dose-only effect, or another doubt; inactive = no such curve, though single readings can be large; an effect the other way counts as inactive or inconclusive.

`CC(C)OCCCN1C(=O)c2[nH]nc(-c3ccccc3O)c2C1c1ccccc1F` (stereo unspecified) gave A549 viability inactive, TGFb inhibitor 10µM, Nrf2 ARE act inactive, Nrf2 block inactive and HepG2 viability inactive.
`O=c1c2ccccc2nc(N/N=C/c2ccc(O)cc2)n1O` gave A549 viability inactive, TGFb inhibitor inactive, Nrf2 ARE act inactive, Nrf2 block inconclusive and HepG2 viability inactive.
O=S(Cc1ccc(Cl)cc1)c1ncc(CO)n1Cc1ccccc1 (stereo unspecified) was read as A549 viability inactive, TGFb inhibitor inactive, Nrf2 ARE act inactive, Nrf2 block inactive and HepG2 viability inactive.
Screening CN(C)/C=C/C(=O)c1cc(N2CCOCC2)ccc1[N+](=O)[O-] returned A549 viability inconclusive, TGFb inhibitor inactive, Nrf2 ARE act inactive, Nrf2 block inactive and HepG2 viability inactive.
Screening CC(=O)Nc1nc(-c2ccccc2)nc(-c2ccccc2OC(C)=O)n1 returned A549 viability inactive, TGFb inhibitor inconclusive, Nrf2 ARE act inactive, Nrf2 block 13µM and HepG2 viability inactive.
For COc1ccc(CNC(=O)c2cc(S(=O)(=O)N3CCCCC3)ccc2Cl)cc1OC the results were A549 viability inactive, TGFb inhibitor inactive, Nrf2 ARE act inactive, Nrf2 block 16.4µM and HepG2 viability inactive.
`Cn1c(=O)c2c(nc(NCCc3ccccc3)n2Cc2ccc(F)cc2)n(C)c1=O` gave A549 viability inactive, TGFb inhibitor inconclusive, Nrf2 ARE act inactive, Nrf2 block inconclusive and HepG2 viability inactive.
Screening O=C(NC1CCCCC1)c1ccc(CSc2nc3ccncc3n2Cc2ccccc2)cc1 returned A549 viability inactive, TGFb inhibitor inconclusive, Nrf2 ARE act inactive, Nrf2 block inconclusive and HepG2 viability inactive.
For COCCNC(=O)C1(C)CCN(Cc2ccc(C(C)C)cc2)C1 (stereo unspecified) the results were TGFb inhibitor inactive, Nrf2 ARE act inactive[9.22 µM] and HepG2 viability inactive.
Screening COc1ccc(C(O)c2ncc(-c3cccc(C(F)(F)F)c3)[nH]2)cc1 (stereo unspecified) returned TGFb inhibitor inactive, Nrf2 ARE act inactive and HepG2 viability inactive.
`COC(=O)Nc1cc(C)nc2ccccc12` gave A549 viability inactive, TGFb inhibitor inactive, Nrf2 ARE act inactive, Nrf2 block inactive and HepG2 viability inactive.
Screening Cc1cc2nn(-c3ccccc3)nc2cc1NC(=O)c1cccs1 returned A549 viability inactive, TGFb inhibitor inactive, Nrf2 ARE act 7.1µM, Nrf2 block inactive and HepG2 viability inactive.
For Cc1ccc(-c2nn3c(C)nnc3s2)cc1NC(=O)c1ccc(-c2cccc(Cl)c2)o1 the results were A549 viability inactive, TGFb inhibitor inconclusive, Nrf2 ARE act inactive, Nrf2 block 15µM and HepG2 viability inactive.
Screening c1ccc2c(c1)ccn2-n1ccc2ccccc21 returned TGFb inhibitor 15.8µM and HepG2 viability inactive.
Screening COC(=O)c1ccc2nc(-c3ccc(OC)c(OC)c3)c(CC3CCCCC3)n2c1 returned TGFb inhibitor inconclusive, Nrf2 ARE act inactive and HepG2 viability inactive.
Screening CN(C)/C=C/C(=O)c1ccc(Cl)c([N+](=O)[O-])c1 returned A549 viability inactive, TGFb inhibitor inactive, Nrf2 ARE act 12.6µM, Nrf2 block inactive and HepG2 viability inactive.
`Brc1ccc(-c2nc3ccccc3s2)s1` gave A549 viability inactive, TGFb inhibitor inactive, Nrf2 ARE act 11.2µM, Nrf2 block inconclusive and HepG2 viability inactive.
For CCN(CC)CCCNC(=O)c1nn(-c2ccc(C)cc2)c(=O)c2c1c1ccccc1n2C the results were A549 viability inactive, TGFb inhibitor inactive, Nrf2 ARE act inactive, Nrf2 block inactive and HepG2 viability inactive.
Screening COc1ccc(NC(=O)CC2SC(N3CCCC3)=NC2=O)cc1Cl (stereo unspecified) returned A549 viability inactive, TGFb inhibitor inactive, Nrf2 ARE act inactive, Nrf2 block inactive and HepG2 viability inactive.
CCN(CC)S(=O)(=O)c1ccc(Cl)c(NC(=O)COC(=O)c2ccc([N+](=O)[O-])o2)c1 was read as A549 viability inactive, TGFb inhibitor inactive, Nrf2 ARE act inactive, Nrf2 block inactive and HepG2 viability inactive.
For c1csc(CNc2ncnc3nc[nH]c23)c1 the results were A549 viability inactive, TGFb inhibitor inactive, Nrf2 ARE act inactive, Nrf2 block inconclusive and HepG2 viability inactive.
`CNC(=S)N(CCc1c(C)[nH]c2ccc(C)cc12)Cc1cc(OC)c(OC)c(OC)c1` gave A549 viability inconclusive, TGFb inhibitor inactive, Nrf2 ARE act inactive, Nrf2 block 23µM and HepG2 viability inactive.
Screening COc1ccc(-c2noc(C3CCCN(C(=O)c4ccccc4OC)C3)n2)cc1 (stereo unspecified) returned A549 viability inactive, TGFb inhibitor inactive, Nrf2 ARE act inactive, Nrf2 block inconclusive and HepG2 viability inactive.
For Cc1[nH]c2ccccc2c1/C=N/NC(N)=S the results were A549 viability inactive, TGFb inhibitor inactive, Nrf2 ARE act inactive, Nrf2 block inactive and HepG2 viability inactive.
Cc1ccc([N+](=O)[O-])c2c1C(N1CCCCC1)C(C)(C)O2 (stereo unspecified) was read as A549 viability inactive, TGFb inhibitor inactive, Nrf2 ARE act inactive, Nrf2 block inactive and HepG2 viability inactive.
`Fc1ccccc1N1CCN(c2ncnc3c2nc2n3CCCC2)CC1` gave A549 viability inactive, TGFb inhibitor inactive, Nrf2 ARE act inactive, Nrf2 block 20.6µM and HepG2 viability inactive.
For COc1ccc(C2CC(c3cccs3)=NN2C(=O)CSC2=NCCS2)cc1 (stereo unspecified) the results were A549 viability inactive, TGFb inhibitor inactive, Nrf2 ARE act inactive, Nrf2 block 18µM and HepG2 viability inactive.
`Cc1cccc(C(=O)Nc2cccc(-c3ccc4nncn4n3)c2)c1` gave A549 viability inactive, TGFb inhibitor inactive, Nrf2 ARE act inactive, Nrf2 block 12µM and HepG2 viability inactive.
`Cc1cc(OC(C)C(=O)NNC(=O)Nc2ccc(F)cc2F)cc(C)c1Cl` (stereo unspecified) gave A549 viability inactive, TGFb inhibitor 16µM, Nrf2 ARE act inactive, Nrf2 block inactive and HepG2 viability inactive.
`c1ccc(-c2nnc3ccc(N4CCCC4)nn23)cc1` gave A549 viability inactive, TGFb inhibitor inactive, Nrf2 ARE act inactive, Nrf2 block inconclusive and HepG2 viability inactive.
For Cc1cccc(OCCOc2ccccc2C=C(C#N)C#N)c1 the results were A549 viability inactive, TGFb inhibitor 10µM, Nrf2 ARE act inactive[9.22 µM], Nrf2 block inactive and HepG2 viability inactive.
`O=C(c1ccc(Cl)cc1)N(Cc1ccco1)Cc1ccco1` gave A549 viability inactive, TGFb inhibitor inactive, Nrf2 ARE act inactive, Nrf2 block inactive and HepG2 viability inactive.

Source: PubChem BioAssay
